# Results: ChEMBL document CHEMBL1201862, “PubChem BioAssay data set” (2004)
# About 25,000 (6.9%) of roughly 360,000 compounds were called active. Not shown: some 9% with an inconclusive outcome. No cut-off for these calls is given here. The sample as a whole holds a higher share of actives than the screen did.
# Target: Luciferin 4-monooxygenase (Photinus pyralis) (UniProt P08659)
# Experiment: qHTS profiling assay for firefly luciferase inhibitor/activator using purified enzyme and Km concentrations of substrates (counterscreen for miR-21 project). [Related pubchem assays (depositor defined):AID2288, AID2289, AID2598, AID411]
# Assay type: functional
# Luciferin 4-monooxygenase (Photinus pyralis), sequence (P08659 whole entry): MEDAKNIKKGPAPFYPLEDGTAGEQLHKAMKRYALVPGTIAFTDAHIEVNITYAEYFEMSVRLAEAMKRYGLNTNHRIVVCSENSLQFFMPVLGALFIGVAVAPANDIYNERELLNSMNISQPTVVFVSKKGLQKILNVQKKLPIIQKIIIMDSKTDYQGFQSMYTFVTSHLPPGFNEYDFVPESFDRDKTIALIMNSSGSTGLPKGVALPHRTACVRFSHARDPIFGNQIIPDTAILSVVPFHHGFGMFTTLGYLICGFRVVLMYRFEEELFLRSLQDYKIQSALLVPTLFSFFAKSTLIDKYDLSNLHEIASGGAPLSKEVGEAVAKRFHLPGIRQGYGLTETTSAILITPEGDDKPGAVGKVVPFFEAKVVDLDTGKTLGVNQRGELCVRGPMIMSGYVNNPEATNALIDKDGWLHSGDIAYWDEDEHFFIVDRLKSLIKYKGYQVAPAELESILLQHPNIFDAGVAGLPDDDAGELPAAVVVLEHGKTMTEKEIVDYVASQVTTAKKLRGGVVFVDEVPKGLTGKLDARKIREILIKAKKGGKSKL
row,Compound,Potency
1,Cn1c(NCCN2CCOCC2)nc2c1c(=O)n(Cc1cccc(Cl)c1)c(=O)n2C,inactive
2,Cc1ccccc1N=C(S)N(CCCN1CCOCC1)Cc1cccnc1,inactive
3,O=C(NC1CCCC1)c1cc(Cl)ccc1[N+](=O)[O-],inactive
4,O=C(O)c1cc(-c2ccc(F)cc2F)ccc1O,15.1 µM (active)
